Source: PubChem BioAssay (NCI)
Several values for one entry are separate records, joined by “and”; a condition that tells them apart may be missing. Equal entries are not always repeated. The panel holds about 83,000 compounds, 20% with a hit somewhere; the sample as a whole holds those more often.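 Testing used 96-well plates and a 48-hour single-concentration exposure. Example: -40 means 40% of the starting cells died.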 Activity calls are given as the source filed them. Rule for the calls: active = growth percent below 10; inactive = the rest.

The compounds below were run on MDA-MB-468 breast (assay: NCI-60 one-dose screen, 48 h (100 = growth as untreated, 0 = no growth, -100 = all killed)). Details: 10 µM unless noted.

| Structure (SMILES) | growth |
| --- | --- |
| O=c1oc2ccc(Br)cc2c(=O)n1-c1ccc(I)cc1F | -0.692% (active) |
| CCN(CC)C(=O)O/N=C(/C)c1ccccc1 | 96.5% (inactive) |
| CCCCc1n(Cc2ccc3ccccc3c2)c2ccccc2[n+]1Cc1ccc2ccccc2c1 | -78.1% (active) |
| O=C1OCC2=C1C(c1cccc(Cl)c1)c1cc3c(cc1N2CCO)OCCO3 (stereo unspecified) | 9.02% (active) |
| Cc1ccc(NSc2ccccc2[N+](=O)[O-])cc1 | 17.6% (inactive) |
| CC[C@H](C)[C@@H]1NC(=O)[C@H](Cc2ccc(O)cc2)N(C)C(=O)[C@H](Cc2ccccc2)NC(=O)CN(C)C(=O)[C@@H]2CCCN2C(=O)[C@@H](Cc2ccccc2)N(C)C(=O)[C@H](CC(C)C)NC1=O | -13.3% (active) |
| O=C(Nc1ccc(-n2ccc3c(NC(=O)c4ccccc4)nccc32)cc1)c1cccc(C(F)(F)F)c1 | 16.8% (inactive) |
| CC1(C)[C@@H](O[C@@H]2OC[C@@H](O[C@@H]3O[C@H](CO)[C@@H](O)[C@H](O)[C@H]3O[C@@H]3OC[C@@H](O)[C@H](O)[C@H]3O)[C@H](O)[C@H]2O[C@@H]2O[C@H](CO)[C@@H](O)[C@H](O)[C@H]2O)CC[C@]2(C)[C@H]3CC[C@]45OC[C@@]6(CC[C@](C)(C=O)C[C@H]64)[C@H](O)C[C@@]5(C)[C@]3(C)CC[C@@H]12 | -71.2% (active) |
| O=[N+]([O-])c1ccc(N/N=C/c2c(O)ccc3ccccc23)nc1 | 36.9% (inactive) |
| C/C(=C(/c1ccc(Cl)cc1)c1ccc(OCCCN(C)C)cc1)c1ccc(Cl)cc1 | 89.4% (inactive) |
| CCCCc1nc2c(N)nc3ccccc3c2n1Cc1cccc(CN)c1 | 27.3% (inactive) |
| CC(CN(C)C)CN1c2ccccc2Sc2ccccc21 (stereo unspecified) | 40.2% (inactive) and 73.1% (inactive) and 64% (inactive) |
| Cc1cc(O)c(C(C)C)cc1N=O | 62.6% (inactive) and 104% (inactive) |
| Cc1[nH]n(-c2ccccc2)c(=O)c1C=NC(=S)C(N)=S | 95.9% (inactive) |
| CN(C)CCOC(=O)Nc1ccccc1Cl | 113% (inactive) |
| CN1CCN(c2ccc(Nc3nc(NCCNC(=O)c4ccc(F)cc4)c4sccc4n3)cc2)CC1 | 48.4% (inactive) |
| COc1ccc(-c2cncnc2N)cc1OC | 116% (inactive) |
| Cc1n[nH]c(C)c1-c1c(C)n[nH]c1C | -0.751% (active) |
| COc1cc(Cl)cc(-c2nn(C(=O)NS(=O)(=O)c3ccc(Cl)cc3)cc2-c2ccncc2)c1 | 83.7% (inactive) |
| O=C(c1ccccc1)c1ccc(Cl)c([N+](=O)[O-])c1 | 77.7% (inactive) |
| COc1cc(OC)cc(N2CCN(C(=O)Nc3nc4cc(F)ccc4nc3OC)CC2)c1 | -5.78% (active) |
| CC1(C)N=C(N)N=C(N)N1c1ccc(OCC(=O)Nc2ccccc2)c(Cl)c1 | 56.8% (inactive) |
| COc1cccc(-c2nc3cc(NC(=O)c4ccc(Cl)c(C#N)c4)ccc3o2)c1 | -60.3% (active) |
| O=C1/C(=C\c2ccccc2)CN(C(=O)c2ccccc2)C/C1=C\c1ccccc1 | -48.6% (active) |
| N#C/C(=C/c1c(O)ccc2ccccc12)C(N)=O | 97.3% (inactive) |
| CCCCC1C(=O)N(c2ccccc2)N(c2ccccc2)C1=O | 99.5% (inactive) |
